Results taken from PubChem BioAssay (Tox21).
Where “and” joins values, the source holds several entries; their conditions need not be identical. Identical values can stand only once. Inconclusive results are not listed. Some structures have more than one record in an assay (separate samples or runs), and their calls can disagree. Calls of active or inactive are those of the source. Calls follow the shape of the dose curve; as a rule, active = well fitted curve in the direction sought with a large enough effect in the repeat runs; inconclusive = weak or mixed curves; inactive = no such curve, though single readings can be large; an effect the other way counts as inactive or inconclusive.

Columns and labels:
[1] = qHTS RealTime-Glo MT Cell Viability Assay in HEK293 cells - 16 hour (AID 1224872); also: nearly all actives have a fitted effect of over 50% in size; also: potency is read from the fitted curve at half-maximal effect
How it was run: (§1)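 Tox21 10K qHTS, HEK293, 600 cells/well, RealTime-Glo reagent co-dispensed with cells; 5 h preincubation, compound by pintool, 37 C, luminescence at 0–40 h.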

[2] = qHTS RealTime-Glo MT Cell Viability Assay in HepG2 cells - 8 hour (AID 1224873); also: nearly all actives have a fitted effect of over 55% in size; also: potency is read from the fitted curve at half-maximal effect
How it was run: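 Real-time viability: cells seeded at 600 per well together with NanoLuc and cell-permeant prosubstrate, compounds added after 5 h incubation. Luminescence tracked at 0, 8, 16, 24, 32 and 40 h of exposure.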

[3] = A CellTox Green Cytotoxicity Assay to monitor cytotoxicity in HEK293 cells - 24 hour (AID 1224875); also: series mostly up to about 77 µM; nearly all actives have a fitted effect of over 45% in size
How it was run: (§2)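 Fluorescence intensity, read at 0, 8, 16, 24, 32 and 40 h of compound treatment, reflected dye binding to DNA of dead HEK293 cells; compounds (23 nL, DMSO) were added 5 h after plating cells with reagent.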

[4] = A CellTox Green Cytotoxicity Assay to monitor cytotoxicity in HepG2 cells - 16 hour (AID 1224876); also: nearly all actives have a fitted effect of over 45% in size
How it was run: (§3)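 Using 1536-well format, dye-containing HepG2 suspension was seeded, allowed 5 h at 37 C/5% CO2, dosed by pintool with compounds, positive and negative controls, and imaged for fluorescence across 40 h.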

[5] = qHTS RealTime-Glo MT Cell Viability Assay in HepG2 cells - 32 hour (AID 1224877); also: nearly all actives have a fitted effect of over 55% in size; also: potency is read from the fitted curve at half-maximal effect
How it was run: (§4)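 Cells + NanoLuc/prosubstrate dispensed (600 cells/well) → 5 h at 37 C/5% CO2 → compounds in DMSO transferred → 40 h incubation at 37 C, luminescence read at 0, 8, 16, 24, 32, 40 h.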

[6] = A CellTox Green Cytotoxicity Assay to monitor cytotoxicity in HepG2 cells - 24 hour (AID 1224878); also: nearly all actives have a fitted effect of over 45% in size; also: potency is read from the fitted curve at half-maximal effect
How it was run: as §3

[7] = A CellTox Green Cytotoxicity Assay to monitor cytotoxicity in HepG2 cells - 40 hour (AID 1224879); also: nearly all actives have a fitted effect of over 40% in size
How it was run: as §3

[8] = qHTS RealTime-Glo MT Cell Viability Assay in HEK293 cells - 0 hour (AID 1224880); also: top concentration of the series differs between compounds; nearly all actives have a fitted effect of over 45% in size
How it was run: (§5)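 Viable HEK293 cells reduce a cell-permeant prosubstrate; the product diffuses out and is consumed by NanoLuc in the medium to give light. Compounds went in after a 5 h incubation and plates were read over the treatment course.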

[9] = A CellTox Green Cytotoxicity Assay to monitor cytotoxicity in HEK293 cells - 32 hour (AID 1224881); also: nearly all actives have a fitted effect of over 40% in size; also: potency is read from the fitted curve at half-maximal effect
How it was run: as §2

[10] = A CellTox Green Cytotoxicity Assay to monitor cytotoxicity in HepG2 cells - 0 hour (AID 1224882); also: nearly all actives have a fitted effect of over 35% in size
How it was run: as §3

[11] = A CellTox Green Cytotoxicity Assay to monitor cytotoxicity in HepG2 cells - 32 hour (AID 1224883); also: nearly all actives have a fitted effect of over 50% in size; also: potency is read from the fitted curve at half-maximal effect
How it was run: as §3

[12] = A CellTox Green Cytotoxicity Assay to monitor cytotoxicity in HEK293 cells - 8 hour (AID 1224884); also: nearly all actives have a fitted effect of over 35% in size; also: potency is read from the fitted curve at half-maximal effect
How it was run: as §2

[13] = qHTS RealTime-Glo MT Cell Viability Assay in HepG2 cells - 16 hour (AID 1224885); also: nearly all actives have a fitted effect of over 50% in size; also: potency is read from the fitted curve at half-maximal effect
How it was run: as §4

[14] = qHTS RealTime-Glo MT Cell Viability Assay in HEK293 cells - 24 hour (AID 1224886); also: nearly all actives have a fitted effect of over 50% in size; also: potency is read from the fitted curve at half-maximal effect
How it was run: as §1

[15] = qHTS RealTime-Glo MT Cell Viability Assay in HEK293 cells - 8 hour (AID 1224887); also: nearly all actives have a fitted effect of over 50% in size; also: potency is read from the fitted curve at half-maximal effect
How it was run: as §5

[16] = A CellTox Green Cytotoxicity Assay to monitor cytotoxicity in HEK293 cells - 16 hour (AID 1224888); also: nearly all actives have a fitted effect of over 35% in size
How it was run: as §2

[17] = qHTS RealTime-Glo MT Cell Viability Assay in HepG2 cells - 0 hour (AID 1224889); also: nearly all actives have a fitted effect of over 50% in size
How it was run: as §4

[18] = A CellTox Green Cytotoxicity Assay to monitor cytotoxicity in HepG2 cells - 8 hour (AID 1224890); also: nearly all actives have a fitted effect of over 45% in size; also: potency is read from the fitted curve at half-maximal effect
How it was run: as §3

[19] = qHTS assay to identify small molecule antagonists of the estrogen receptor alpha (ER-alpha) signaling pathway using the BG1 cell line in the presence of 0.1 nM 17-beta-estradiol - cell viability counter screen (AID 1259241); also: nearly all actives have a fitted effect of over 40% in size
How it was run: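 Cytotoxicity counter-screen: live-cell protease activity measured by fluorescence (30 min reagent step) in the same wells. Cells were VM7Luc4E2 with endogenous ER-alpha and ERE-driven luciferase, treated 22 hr at 37C alongside 0.1 nM 17beta-estradiol final.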

[20] = qHTS RealTime-Glo MT Cell Viability Assay in HEK293 cells - 40 hour (AID 1224874); conditions: RealTime-Glo luminescence; max response: stronger effect = lower value; also: nearly all actives have a fitted effect of over 50% in size
How it was run: as §5
% is scaled to controls: 0 for no effect and ±100 for the full control effect.

CCC(C)C=O (centres undefined)
inactive and 21.9 µM (active): Potency [6]
inactive: Potency [2] | Potency [3] | Potency [4] | Potency [5] | Potency [7] | Potency [8] | Potency [9] | Potency [10] | Potency [11] | Potency [12] | Potency [13] | Potency [16] | Potency [17] | Potency [18] | Potency [19]
inactive and 13.8 µM (active): Potency [15]
inactive and 3.89 µM (active): Potency [14]
inactive and 6.92 µM (active): Potency [1]

CCCCC(CC)COC(=O)/C=C\C(=O)OCC(CC)CCCC (centres undefined)
inactive: Potency [1] | max response [20] 1.02% and -3.16% | Potency [3] | Potency [5] | Potency [6] | Potency [7] | Potency [8] | Potency [9] | Potency [10] | Potency [11] | Potency [12] | Potency [14] | Potency [15] | Potency [16] | Potency [17] | Potency [18] | Potency [19]

CCCCCCCCC
inactive: Potency [1] | Potency [2] | Potency [3] | Potency [4] | Potency [5] | Potency [6] | Potency [8] | Potency [9] | Potency [10] | Potency [11] | Potency [12] | Potency [13] | Potency [14] | Potency [15] | Potency [16] | Potency [18] | Potency [19]

CCCCCCCCCCCCN
inactive and 24.5 µM (active): Potency [5] | Potency [13] | Potency [18]
inactive and 43.6 µM (active): Potency [9]
inactive and 21.9 µM (active): Potency [2] | Potency [11]
inactive and 49 µM (active): Potency [12]
inactive: Potency [8] | Potency [10] | Potency [17] | Potency [19]
inactive and 19.5 µM (active): Potency [6]
inactive and 38.9 µM (active): Potency [1] | Potency [14] | Potency [15]

Oc1ccc(OCc2ccccc2)cc1
853 nM (active) and inactive: Potency [14] | Potency [15]
957 nM (active) and inactive: Potency [1]
inactive: Potency [2] | Potency [3] | Potency [4] | Potency [5] | Potency [6] | Potency [8] | Potency [9] | Potency [10] | Potency [11] | Potency [12] | Potency [13] | Potency [16] | Potency [17] | Potency [18] | Potency [19]

CCCCCCOC(C)=O
inactive: Potency [1] | Potency [2] | Potency [3] | Potency [4] | Potency [5] | Potency [6] | Potency [7] | Potency [8] | Potency [9] | Potency [10] | Potency [11] | Potency [12] | Potency [13] | Potency [14] | Potency [15] | Potency [16] | Potency [17] | Potency [18] | Potency [19]

CCCCCCC(C)(C)S
inactive: Potency [1] | Potency [2] | Potency [3] | Potency [4] | Potency [5] | Potency [6] | Potency [7] | Potency [8] | Potency [9] | Potency [10] | Potency [11] | Potency [12] | Potency [13] | Potency [14] | Potency [15] | Potency [16] | Potency [17] | Potency [18] | Potency [19]

CCCCC(CC)C(=O)OCCOCCOCCOC(=O)C(CC)CCCC (centres undefined)
inactive: Potency [2] | max response [20] -28.2% | Potency [3] | Potency [5] | Potency [6] | Potency [7] | Potency [8] | Potency [9] | Potency [10] | Potency [11] | Potency [12] | Potency [13] | Potency [15] | Potency [16] | Potency [17] | Potency [18] | Potency [19]

NCc1cccc(CN)c1
inactive: Potency [1] | Potency [2] | Potency [5] | Potency [6] | Potency [8] | Potency [10] | Potency [11] | Potency [12] | Potency [13] | Potency [14] | Potency [15] | Potency [16] | Potency [17] | Potency [18] | Potency [19]

c1ccc2ccccc2c1
inactive: Potency [1] | Potency [2] | Potency [3] | Potency [4] | Potency [5] | Potency [6] | Potency [7] | Potency [8] | Potency [9] | Potency [10] | Potency [11] | Potency [12] | Potency [13] | Potency [14] | Potency [15] | Potency [16] | Potency [17] | Potency [18] | Potency [19]

CC(C)NCC(O)COc1cccc2ccccc12 (centres undefined)
inactive: Potency [1] | Potency [2] | Potency [3] | Potency [4] | Potency [5] | Potency [6] | Potency [8] | Potency [9] | Potency [10] | Potency [12] | Potency [13] | Potency [14] | Potency [15] | Potency [16] | Potency [18] | Potency [19]

C=C(C)C(=O)OCCCCCCCCCCCC
inactive: Potency [1] | Potency [2] | Potency [3] | Potency [4] | Potency [5] | Potency [6] | Potency [7] | Potency [8] | Potency [9] | Potency [10] | Potency [11] | Potency [12] | Potency [13] | Potency [14] | Potency [15] | Potency [16] | Potency [18] | Potency [19]
